About 83,000 compounds went through this panel and 20% of them were active in at least one assay; those are over-represented in the sample as a whole.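 Compound tested at a single concentration for 48 hours in 96-well plates; a percent growth value below 10 was scored as active.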 A number with no mark means an inactive call. The source made the active and inactive calls.

Growth data for eight compounds are collected here from PubChem BioAssay (NCI).

Test systems include NCI-H23 lung; NCI-H226 lung; NCI-H322M lung; HOP-62 NSCLC; NCI-H460 lung; HOP-92 NSCLC; NCI-H522 lung; A549/ATCC NSCLC; 786-0 renal; COLO 205 colon; DU-145 prostate; K-562 leukemia; MALME-3M melanoma; MDA-MB-231 breast; RXF 393 renal; SF-268 CNS; SF-295 CNS; SF-539 CNS; UACC-257 melanoma; M14 melanoma.
Holding throughout (experiment): NCI-60 one-dose screen, 48 h (100 = growth as untreated, 0 = no growth, -100 = all killed)
What all share (conditions): 10 µM unless noted

For `CC(=O)OC1CCC2C3CCC4=C/C(=N/OC(=O)c5ccc(N(CCCl)CCCl)cc5)CCC4(C)C3CC(C)C12` (stereo not given), the growth is 69.7% with NCI-H23 lung; 94% with NCI-H226 lung; 91.7% with NCI-H322M lung; 78.6% in the assay on HOP-62 NSCLC; -4.94% (active) in the assay with NCI-H460 lung; 92.5% in the assay with HOP-92 NSCLC. The growth was 79.2% in the assay with NCI-H522 lung; 56.6% with A549/ATCC NSCLC; 87% in the assay with 786-0 renal; 83.7% in the assay with COLO 205 colon; 79.6% in the assay with DU-145 prostate; 18.2% in the assay on K-562 leukemia. For the same compound, the growth in the assay with MALME-3M melanoma was 76.3%; in the assay on MDA-MB-231 breast it was 78.5%; in the assay with RXF 393 renal it was 67.9%; in the assay with SF-268 CNS it was 62.9%; in the assay on SF-295 CNS, 81.5%; in the assay on SF-539 CNS, 75.6%. The growth is 105% in the assay with UACC-257 melanoma and 89.6% in the assay with M14 melanoma.

On to `CC(=O)C(c1c(O)c2ccccc2oc1=O)c1cc(=O)oc2c1ccc1ccccc12` (stereo not given), for which the growth in the assay on NCI-H23 lung was 100%; with NCI-H226 lung, 90.7%; with NCI-H322M lung it was 106%; in the assay with HOP-62 NSCLC it was 90.9%; in the assay with NCI-H460 lung, 102%; in the assay with HOP-92 NSCLC, 65.4%. Further, the growth was 96.2% with NCI-H522 lung; 97% in the assay on A549/ATCC NSCLC; 96.3% with 786-0 renal; 112% in the assay on COLO 205 colon; 115% with DU-145 prostate; 96.7% in the assay with K-562 leukemia. Moreover, the growth in the assay with MALME-3M melanoma was 98.7%; in the assay with MDA-MB-231 breast, 89.8%; in the assay with RXF 393 renal, 97%; with SF-268 CNS, 103%; with SF-295 CNS, 96.3%; with SF-539 CNS it was 92.7%. In addition, the growth in the assay with UACC-257 melanoma and in the assay with M14 melanoma was 102% throughout.

Consider `COC(=O)[C@@H](C)C[C@H](Cc1ccccc1)NC(=O)c1nc([C@@H](C[C@H](C(C)C)N(C)C(=O)[C@@H](NC(=O)[C@H]2CC(=O)CCN2C)C(C)C)OC(C)=O)sc1C(C)C`, for which the growth in the assay on NCI-H23 lung is 26.5%; with NCI-H226 lung, -25.2% (active); with NCI-H322M lung, 30.1%; with HOP-62 NSCLC it was 15.6%; with NCI-H460 lung it was 3.43% (active); in the assay with HOP-92 NSCLC, 34.8%. Also, the growth in the assay on NCI-H522 lung is -30.5% (active); in the assay with A549/ATCC NSCLC it was 18.7%; in the assay on 786-0 renal, 6.83% (active); with COLO 205 colon, -39.9% (active); in the assay on DU-145 prostate it was -11.3% (active); in the assay on K-562 leukemia, 12.3%. Also, the growth in the assay on MALME-3M melanoma is 44.3%; in the assay on MDA-MB-231 breast, 6.36% (active); in the assay with RXF 393 renal it was 6.58% (active); in the assay on SF-268 CNS, 20%; in the assay on SF-295 CNS, -1.71% (active); with SF-539 CNS, -18% (active). In addition, the growth is 77.6% in the assay on UACC-257 melanoma and -10.3% (active) in the assay on M14 melanoma.

As to `O=C1OCCC1Br` (stereo not given), the growth is 103% with NCI-H23 lung; 103% with NCI-H226 lung; 97.7% in the assay with NCI-H322M lung; 105% with HOP-62 NSCLC; 105% in the assay with NCI-H460 lung; 85.6% in the assay on HOP-92 NSCLC. The growth in the assay with NCI-H522 lung was 83.9%; in the assay with A549/ATCC NSCLC, 99.8%; in the assay on 786-0 renal, 106%; with COLO 205 colon it was 120%; in the assay with DU-145 prostate it was 106%; with K-562 leukemia, 80.9%. Moreover, the growth with MALME-3M melanoma was 97.8%; with MDA-MB-231 breast, 103%; with RXF 393 renal, 114%; in the assay with SF-268 CNS, 108%; in the assay with SF-295 CNS, 105%; in the assay on SF-539 CNS, 95.6%. In addition, the growth with UACC-257 melanoma is 83%; with M14 melanoma, 109%.

For `CCCCCCC(=O)NC1=C(N2CC2)C(=O)C(NC(=O)CCCCCC)=C(N2CC2)C1=O`, the growth with NCI-H23 lung is 33.6%; in the assay on NCI-H226 lung it was 75%; in the assay on NCI-H322M lung, 79.5%; in the assay on HOP-62 NSCLC, 47.2%; in the assay on NCI-H460 lung, 24%; with HOP-92 NSCLC it was 65.3%. In addition, the growth was 39.2% in the assay with NCI-H522 lung; 42.3% with A549/ATCC NSCLC; 33.6% with 786-0 renal; 3.58% (active) in the assay with COLO 205 colon; 15.6% with DU-145 prostate; 70.7% with K-562 leukemia. Further, the growth is 7.93% (active) with MALME-3M melanoma; 24.8% in the assay with MDA-MB-231 breast; 25.7% with RXF 393 renal; 52.9% with SF-268 CNS; 29.7% in the assay with SF-295 CNS; 61.7% in the assay on SF-539 CNS. The growth is 34.2% in the assay on UACC-257 melanoma and 20.5% in the assay on M14 melanoma.

Turning to `COC(=O)C12CC(NC(=O)c3csc([C@@H](C[C@H](C(C)C)N(C)C(=O)[C@@H](NC(=O)[C@H]4CCCCN4C)C4CC4)OC(C)=O)n3)(C1)C2`, the growth with NCI-H23 lung is 29.4%; in the assay with NCI-H226 lung, 14.6%; with NCI-H322M lung, 45%; in the assay on HOP-62 NSCLC, 6.31% (active); with NCI-H460 lung it was 7.21% (active); in the assay with HOP-92 NSCLC, 18.7%. The growth with NCI-H522 lung is -4.14% (active); with A549/ATCC NSCLC it was 13%; in the assay on 786-0 renal, 24.5%; in the assay with COLO 205 colon, -64.5% (active); in the assay on DU-145 prostate, 4.38% (active); in the assay with K-562 leukemia it was 7.65% (active). The growth in the assay on MALME-3M melanoma was 70%; with MDA-MB-231 breast it was -0.474% (active); in the assay on RXF 393 renal, 14.5%; in the assay on SF-268 CNS, 21.9%; in the assay with SF-295 CNS, 6.6% (active); with SF-539 CNS it was -28.5% (active). Further, the growth is 42.2% with UACC-257 melanoma and 14.8% in the assay on M14 melanoma.

For the compound `Nc1ccc2c(c1)Cc1cc(Br)ccc1-2`, the growth was 90.5% with NCI-H23 lung; 95.4% in the assay with NCI-H226 lung; 105% in the assay with NCI-H322M lung; 101% in the assay on HOP-62 NSCLC; 104% in the assay on NCI-H460 lung; 78% in the assay on HOP-92 NSCLC. The growth was 107% in the assay on NCI-H522 lung; 100% in the assay with A549/ATCC NSCLC; 108% in the assay on 786-0 renal; 117% in the assay on COLO 205 colon; 109% in the assay with DU-145 prostate; 92.2% in the assay on K-562 leukemia. The growth in the assay on MALME-3M melanoma is 118%; in the assay on MDA-MB-231 breast, 84%; in the assay with RXF 393 renal, 112%; with SF-268 CNS, 88%; in the assay on SF-295 CNS, 107%; with SF-539 CNS, 100%. Also, the values for the growth in the assay on UACC-257 melanoma and in the assay with M14 melanoma were 122% and 118%, respectively.

For `CCCCCCCCCCCCNC(c1ccccc1)C(O)c1ccccc1` (stereo not given), the growth in the assay with NCI-H23 lung is 78.7%; with NCI-H226 lung, 103%; with NCI-H322M lung, 88.2%; with HOP-62 NSCLC, 90.3%; in the assay with NCI-H460 lung, 93.4%; with HOP-92 NSCLC, 80.7%. For the same compound, the growth in the assay on NCI-H522 lung was 69.1%; in the assay on A549/ATCC NSCLC it was 84.7%; in the assay with 786-0 renal, 79.3%; in the assay on COLO 205 colon, -30.7% (active); in the assay on DU-145 prostate it was 83.5%; in the assay on K-562 leukemia, 24.1%. The growth in the assay with MALME-3M melanoma is 68.3%; in the assay on MDA-MB-231 breast, 39.9%; in the assay on RXF 393 renal, 59%; in the assay on SF-268 CNS, 79%; in the assay with SF-295 CNS it was 107%; in the assay with SF-539 CNS, 87.9%. Further, the growth is 99.9% in the assay on UACC-257 melanoma and 93.3% in the assay on M14 melanoma.
